Legend:
[1] = target: Sphingosine kinase 1 (Homo sapiens) (UniProt Q9NYA1); details: at 1 µM;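 also: mean SPHK1 inhibition value reported from the GSK PKIS kinase panel screen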
[2] = target: T1, Sphingosine kinase 2 (Homo sapiens) (UniProt Q9NRA0); details: at 0.1 µM
T1 sequence (whole entry): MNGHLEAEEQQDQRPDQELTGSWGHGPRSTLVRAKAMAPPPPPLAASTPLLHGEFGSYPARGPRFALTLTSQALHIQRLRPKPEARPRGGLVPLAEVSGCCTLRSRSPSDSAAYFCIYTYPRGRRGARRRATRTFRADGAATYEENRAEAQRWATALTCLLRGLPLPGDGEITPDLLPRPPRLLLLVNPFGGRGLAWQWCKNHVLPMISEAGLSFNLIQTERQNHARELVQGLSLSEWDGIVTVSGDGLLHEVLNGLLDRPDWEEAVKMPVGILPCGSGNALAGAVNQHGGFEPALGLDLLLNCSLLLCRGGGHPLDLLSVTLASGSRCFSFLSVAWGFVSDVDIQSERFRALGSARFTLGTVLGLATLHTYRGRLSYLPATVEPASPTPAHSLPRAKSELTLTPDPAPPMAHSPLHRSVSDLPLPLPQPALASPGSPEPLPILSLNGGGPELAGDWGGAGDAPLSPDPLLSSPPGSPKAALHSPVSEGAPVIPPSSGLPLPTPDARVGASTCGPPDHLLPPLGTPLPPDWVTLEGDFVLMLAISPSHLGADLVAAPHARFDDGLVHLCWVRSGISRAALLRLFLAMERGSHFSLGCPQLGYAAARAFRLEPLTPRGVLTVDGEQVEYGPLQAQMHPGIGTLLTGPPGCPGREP

[3] = target: T1, Sphingosine kinase 2 (Homo sapiens); details: at 1 µM
[4] = target: Casein kinase II subunit alpha (Homo sapiens) (UniProt P68400); details: at 0.1 µM
Chain of Casein kinase II subunit alpha (Homo sapiens) (P68400 whole entry, looked up): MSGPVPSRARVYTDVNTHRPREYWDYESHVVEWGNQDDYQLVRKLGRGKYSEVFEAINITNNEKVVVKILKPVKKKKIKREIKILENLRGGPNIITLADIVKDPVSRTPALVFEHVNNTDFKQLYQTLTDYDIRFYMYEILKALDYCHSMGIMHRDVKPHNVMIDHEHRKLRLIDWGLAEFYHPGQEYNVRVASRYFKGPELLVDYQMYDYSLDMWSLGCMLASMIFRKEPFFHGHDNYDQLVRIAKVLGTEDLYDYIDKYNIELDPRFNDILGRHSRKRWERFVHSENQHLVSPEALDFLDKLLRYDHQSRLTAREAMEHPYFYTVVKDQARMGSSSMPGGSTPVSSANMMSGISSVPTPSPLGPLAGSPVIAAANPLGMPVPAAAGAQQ

[5] = target: Casein kinase II subunit alpha (Homo sapiens) (UniProt P68400); details: at 1 µM
[6] = target: T2, Inhibitor of nuclear factor kappa-B kinase subunit alpha (Homo sapiens) (UniProt O15111); details: at 0.1 µM
T2 sequence (whole entry): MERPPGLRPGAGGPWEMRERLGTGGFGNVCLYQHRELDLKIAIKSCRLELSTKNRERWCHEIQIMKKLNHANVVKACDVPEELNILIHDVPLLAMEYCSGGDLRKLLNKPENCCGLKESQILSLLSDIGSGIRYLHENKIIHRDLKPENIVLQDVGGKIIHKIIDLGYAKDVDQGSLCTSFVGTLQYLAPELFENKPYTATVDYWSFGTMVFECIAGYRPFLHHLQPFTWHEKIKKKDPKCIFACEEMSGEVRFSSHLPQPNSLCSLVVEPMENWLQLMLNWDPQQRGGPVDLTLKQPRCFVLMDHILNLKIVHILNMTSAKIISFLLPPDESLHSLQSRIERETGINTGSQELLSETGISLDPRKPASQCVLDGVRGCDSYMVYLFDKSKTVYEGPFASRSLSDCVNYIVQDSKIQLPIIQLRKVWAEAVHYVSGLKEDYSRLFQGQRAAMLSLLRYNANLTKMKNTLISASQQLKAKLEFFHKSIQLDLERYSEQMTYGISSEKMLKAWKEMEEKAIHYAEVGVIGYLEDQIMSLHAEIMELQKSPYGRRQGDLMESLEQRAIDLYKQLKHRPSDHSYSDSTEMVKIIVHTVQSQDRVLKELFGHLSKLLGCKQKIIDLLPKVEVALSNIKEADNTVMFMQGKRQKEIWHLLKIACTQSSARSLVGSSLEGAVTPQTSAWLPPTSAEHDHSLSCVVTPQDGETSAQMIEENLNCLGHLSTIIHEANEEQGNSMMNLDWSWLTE

[7] = target: T2, Inhibitor of nuclear factor kappa-B kinase subunit alpha (Homo sapiens); details: at 1 µM
[8] = target: T3, Inhibitor of nuclear factor kappa-B kinase subunit beta (Homo sapiens) (UniProt O14920); details: at 0.1 µM
T3 sequence (whole entry): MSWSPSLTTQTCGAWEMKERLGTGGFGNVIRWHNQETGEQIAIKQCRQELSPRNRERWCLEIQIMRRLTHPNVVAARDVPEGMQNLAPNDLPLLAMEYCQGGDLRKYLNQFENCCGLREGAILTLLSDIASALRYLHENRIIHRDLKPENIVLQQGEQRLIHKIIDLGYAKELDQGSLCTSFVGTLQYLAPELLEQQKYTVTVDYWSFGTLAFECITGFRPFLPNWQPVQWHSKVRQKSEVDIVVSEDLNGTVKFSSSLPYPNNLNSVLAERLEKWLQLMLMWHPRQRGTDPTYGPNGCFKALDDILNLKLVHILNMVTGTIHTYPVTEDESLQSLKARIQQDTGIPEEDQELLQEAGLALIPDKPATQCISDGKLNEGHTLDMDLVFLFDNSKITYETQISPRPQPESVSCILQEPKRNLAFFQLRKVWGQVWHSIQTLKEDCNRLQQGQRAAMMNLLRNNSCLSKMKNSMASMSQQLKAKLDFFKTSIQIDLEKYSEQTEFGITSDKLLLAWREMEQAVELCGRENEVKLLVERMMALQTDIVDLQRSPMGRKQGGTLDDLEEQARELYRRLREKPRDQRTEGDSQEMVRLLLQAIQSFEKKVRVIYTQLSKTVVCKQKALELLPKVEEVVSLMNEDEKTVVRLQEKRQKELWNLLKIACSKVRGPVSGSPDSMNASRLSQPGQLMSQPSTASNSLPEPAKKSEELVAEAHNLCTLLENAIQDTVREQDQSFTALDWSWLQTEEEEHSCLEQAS

[9] = target: T3, Inhibitor of nuclear factor kappa-B kinase subunit beta (Homo sapiens); details: at 1 µM
[10] = target: T4, Inhibitor of nuclear factor kappa-B kinase subunit epsilon (Homo sapiens) (UniProt Q14164); details: at 0.1 µM
T4 sequence (whole entry): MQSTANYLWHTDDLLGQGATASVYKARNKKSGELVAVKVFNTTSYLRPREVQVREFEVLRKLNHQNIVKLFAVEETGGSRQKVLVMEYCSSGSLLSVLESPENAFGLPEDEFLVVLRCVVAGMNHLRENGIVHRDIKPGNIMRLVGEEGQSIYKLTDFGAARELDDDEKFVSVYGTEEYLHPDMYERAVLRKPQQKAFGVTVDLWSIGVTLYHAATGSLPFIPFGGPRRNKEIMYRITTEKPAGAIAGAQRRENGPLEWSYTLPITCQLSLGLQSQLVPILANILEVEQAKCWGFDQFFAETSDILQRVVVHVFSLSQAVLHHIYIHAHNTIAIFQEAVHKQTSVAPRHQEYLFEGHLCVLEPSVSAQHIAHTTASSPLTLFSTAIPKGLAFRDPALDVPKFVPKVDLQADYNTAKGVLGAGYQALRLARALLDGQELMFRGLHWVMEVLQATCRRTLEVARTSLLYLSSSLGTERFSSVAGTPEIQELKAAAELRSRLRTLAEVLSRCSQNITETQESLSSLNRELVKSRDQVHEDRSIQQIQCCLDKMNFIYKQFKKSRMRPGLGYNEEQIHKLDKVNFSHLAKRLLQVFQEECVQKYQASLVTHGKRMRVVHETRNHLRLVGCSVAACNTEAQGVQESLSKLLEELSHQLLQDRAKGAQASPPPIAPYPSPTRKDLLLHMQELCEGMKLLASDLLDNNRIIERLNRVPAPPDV

[11] = target: T4, Inhibitor of nuclear factor kappa-B kinase subunit epsilon (Homo sapiens); details: at 1 µM
[12] = target: T5, Serine/threonine-protein kinase Nek1 (Homo sapiens) (UniProt Q96PY6); details: at 0.1 µM
T5 sequence (whole entry): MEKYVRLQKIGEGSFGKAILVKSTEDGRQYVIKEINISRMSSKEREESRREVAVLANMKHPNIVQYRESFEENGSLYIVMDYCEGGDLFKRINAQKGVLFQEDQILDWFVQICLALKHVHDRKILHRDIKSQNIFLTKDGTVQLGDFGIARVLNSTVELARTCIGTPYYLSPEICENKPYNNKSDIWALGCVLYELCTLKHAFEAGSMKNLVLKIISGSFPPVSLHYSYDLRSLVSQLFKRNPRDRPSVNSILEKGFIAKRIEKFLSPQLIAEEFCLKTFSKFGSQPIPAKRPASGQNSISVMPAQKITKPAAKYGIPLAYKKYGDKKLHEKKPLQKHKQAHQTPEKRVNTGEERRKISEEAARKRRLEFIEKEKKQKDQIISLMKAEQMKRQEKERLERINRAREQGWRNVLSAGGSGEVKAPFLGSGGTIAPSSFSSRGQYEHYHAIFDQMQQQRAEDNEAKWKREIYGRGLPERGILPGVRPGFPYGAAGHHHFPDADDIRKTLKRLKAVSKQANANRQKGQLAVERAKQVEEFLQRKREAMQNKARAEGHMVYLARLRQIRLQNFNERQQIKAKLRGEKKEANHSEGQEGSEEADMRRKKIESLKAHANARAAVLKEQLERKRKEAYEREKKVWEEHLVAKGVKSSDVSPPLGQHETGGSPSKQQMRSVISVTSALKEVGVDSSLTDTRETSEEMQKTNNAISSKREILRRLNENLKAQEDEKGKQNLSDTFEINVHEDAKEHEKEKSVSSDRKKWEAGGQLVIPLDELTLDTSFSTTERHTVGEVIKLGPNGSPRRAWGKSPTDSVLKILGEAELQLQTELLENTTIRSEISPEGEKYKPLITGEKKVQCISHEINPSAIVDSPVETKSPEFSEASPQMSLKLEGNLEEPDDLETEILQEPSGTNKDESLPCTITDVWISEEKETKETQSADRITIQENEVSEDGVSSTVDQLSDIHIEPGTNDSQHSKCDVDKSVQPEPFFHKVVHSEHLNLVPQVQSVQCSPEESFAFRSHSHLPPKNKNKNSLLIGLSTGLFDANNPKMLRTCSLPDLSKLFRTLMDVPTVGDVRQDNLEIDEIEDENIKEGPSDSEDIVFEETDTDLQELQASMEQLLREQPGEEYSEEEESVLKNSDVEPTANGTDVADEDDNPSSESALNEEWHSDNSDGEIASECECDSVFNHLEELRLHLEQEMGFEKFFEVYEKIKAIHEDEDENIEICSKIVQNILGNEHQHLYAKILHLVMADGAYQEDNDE

[13] = target: T5, Serine/threonine-protein kinase Nek1 (Homo sapiens); details: at 1 µM
[14] = target: T6, Serine/threonine-protein kinase Nek2 (Homo sapiens) (UniProt P51955); details: at 0.1 µM
T6 sequence (whole entry): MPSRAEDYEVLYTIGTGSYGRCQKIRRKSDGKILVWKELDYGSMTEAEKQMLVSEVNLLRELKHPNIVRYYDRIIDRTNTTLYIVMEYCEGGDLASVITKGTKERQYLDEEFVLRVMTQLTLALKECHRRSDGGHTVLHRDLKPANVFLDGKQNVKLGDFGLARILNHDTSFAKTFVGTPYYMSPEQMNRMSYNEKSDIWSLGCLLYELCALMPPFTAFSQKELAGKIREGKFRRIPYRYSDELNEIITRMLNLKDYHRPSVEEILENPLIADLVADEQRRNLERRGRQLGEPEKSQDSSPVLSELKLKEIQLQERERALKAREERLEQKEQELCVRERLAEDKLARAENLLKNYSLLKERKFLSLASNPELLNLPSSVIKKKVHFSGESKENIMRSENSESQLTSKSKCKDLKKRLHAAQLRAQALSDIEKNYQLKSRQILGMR

[15] = target: T6, Serine/threonine-protein kinase Nek2 (Homo sapiens); details: at 1 µM
[16] = target: Serine/threonine-protein kinase Nek6 (Homo sapiens) (UniProt Q9HC98); details: at 0.1 µM
Chain of Serine/threonine-protein kinase Nek6 (Homo sapiens) (Q9HC98 whole entry): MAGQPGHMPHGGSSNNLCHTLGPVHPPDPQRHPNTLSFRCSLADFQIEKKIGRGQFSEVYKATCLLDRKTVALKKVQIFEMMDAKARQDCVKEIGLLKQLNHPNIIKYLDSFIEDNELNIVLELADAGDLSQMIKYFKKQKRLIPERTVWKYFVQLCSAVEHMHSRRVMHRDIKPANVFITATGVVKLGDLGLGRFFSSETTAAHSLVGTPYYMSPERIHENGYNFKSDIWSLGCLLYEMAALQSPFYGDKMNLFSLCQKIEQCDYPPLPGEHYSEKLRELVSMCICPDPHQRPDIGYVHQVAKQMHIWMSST

[17] = target: Serine/threonine-protein kinase Nek6 (Homo sapiens) (UniProt Q9HC98); details: at 1 µM
[18] = target: Serine/threonine-protein kinase Nek7 (Homo sapiens) (UniProt Q8TDX7); details: at 0.1 µM
Chain of Serine/threonine-protein kinase Nek7 (Homo sapiens) (Q8TDX7 whole entry, looked up): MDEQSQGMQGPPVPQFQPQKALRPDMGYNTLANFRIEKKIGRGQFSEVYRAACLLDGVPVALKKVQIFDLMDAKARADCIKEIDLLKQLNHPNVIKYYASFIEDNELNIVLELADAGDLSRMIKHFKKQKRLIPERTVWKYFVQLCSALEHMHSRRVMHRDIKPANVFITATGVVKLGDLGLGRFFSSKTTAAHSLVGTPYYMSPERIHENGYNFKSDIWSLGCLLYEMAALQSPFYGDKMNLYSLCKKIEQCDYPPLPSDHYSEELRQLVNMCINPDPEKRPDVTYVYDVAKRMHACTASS

[19] = target: Serine/threonine-protein kinase Nek7 (Homo sapiens) (UniProt Q8TDX7); details: at 1 µM
[20] = target: T7, Serine/threonine-protein kinase Nek9 (Homo sapiens) (UniProt Q8TD19); details: at 0.1 µM;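 also: reported value is the mean percent inhibition of NEK9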
T7 sequence (whole entry): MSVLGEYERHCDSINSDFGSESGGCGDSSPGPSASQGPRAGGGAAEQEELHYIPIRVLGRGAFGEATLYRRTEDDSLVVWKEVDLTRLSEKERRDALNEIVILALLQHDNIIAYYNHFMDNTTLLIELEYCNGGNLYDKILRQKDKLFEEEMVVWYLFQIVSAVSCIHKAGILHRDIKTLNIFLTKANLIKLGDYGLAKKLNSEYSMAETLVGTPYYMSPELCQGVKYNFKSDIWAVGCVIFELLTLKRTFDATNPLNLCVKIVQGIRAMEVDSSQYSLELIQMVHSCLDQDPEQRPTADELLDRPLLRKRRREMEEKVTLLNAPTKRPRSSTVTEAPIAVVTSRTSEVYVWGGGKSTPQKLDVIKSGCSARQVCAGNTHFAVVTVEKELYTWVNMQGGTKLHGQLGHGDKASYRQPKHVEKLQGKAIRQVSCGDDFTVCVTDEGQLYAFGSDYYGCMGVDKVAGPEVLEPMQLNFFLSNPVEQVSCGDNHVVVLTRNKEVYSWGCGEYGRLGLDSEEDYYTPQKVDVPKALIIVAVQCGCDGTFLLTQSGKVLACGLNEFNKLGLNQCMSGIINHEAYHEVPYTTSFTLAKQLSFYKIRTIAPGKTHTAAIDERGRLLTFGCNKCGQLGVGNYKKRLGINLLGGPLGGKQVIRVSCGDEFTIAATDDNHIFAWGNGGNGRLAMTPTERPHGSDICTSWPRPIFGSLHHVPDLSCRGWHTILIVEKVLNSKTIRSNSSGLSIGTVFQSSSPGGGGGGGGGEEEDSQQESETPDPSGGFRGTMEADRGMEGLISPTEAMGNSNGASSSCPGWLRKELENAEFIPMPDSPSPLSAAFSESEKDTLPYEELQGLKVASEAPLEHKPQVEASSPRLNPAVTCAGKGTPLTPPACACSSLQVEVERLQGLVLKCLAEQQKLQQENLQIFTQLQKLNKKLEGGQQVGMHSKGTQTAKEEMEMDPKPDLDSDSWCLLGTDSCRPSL

Chain of Sphingosine kinase 1 (Homo sapiens) (Q9NYA1 whole entry): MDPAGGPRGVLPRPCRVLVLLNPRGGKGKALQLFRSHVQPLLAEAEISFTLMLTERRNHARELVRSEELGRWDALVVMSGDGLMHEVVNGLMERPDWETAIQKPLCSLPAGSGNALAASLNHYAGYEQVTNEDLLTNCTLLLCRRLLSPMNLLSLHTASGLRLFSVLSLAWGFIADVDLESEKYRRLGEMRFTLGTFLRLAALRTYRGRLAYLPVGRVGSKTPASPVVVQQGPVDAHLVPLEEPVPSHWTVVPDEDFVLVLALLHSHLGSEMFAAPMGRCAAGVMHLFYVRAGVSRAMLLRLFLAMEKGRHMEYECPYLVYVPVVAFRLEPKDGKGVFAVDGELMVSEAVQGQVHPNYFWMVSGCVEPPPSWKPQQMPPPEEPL

O=C(O[C@H]1CN[C@H](C#Cc2cc3ncnc(Nc4ccc(OCc5cccc(F)c5)c(Cl)c4)c3s2)C1)N1CCOCC1
inhibition [1]: -2.17%
inhibition [2]: 0.46%
inhibition [3]: -2.18%
inhibition [4]: 4.85%
inhibition [5]: 11.5%
inhibition [6]: 6.35%
inhibition [7]: 6.72%
inhibition [8]: 8.43%
inhibition [9]: 11.1%
inhibition [10]: 8.36%
inhibition [11]: 9.71%
inhibition [12]: 3.33%
inhibition [13]: 4.01%
inhibition [14]: 6.18%
inhibition [15]: 8.23%
inhibition [16]: 1.15%
inhibition [17]: 2.74%
inhibition [18]: 4.68%
inhibition [19]: 3.68%
inhibition [20]: 5.79%
